Laboratory results from PubChem BioAssay (NCATS).
Records with an inconclusive call do not appear. Unmarked numbers belong to inactive results. Calls of active or inactive are those of the source. The call rests on the fitted dose curve; in most records, active means well fitted activation curve with a large enough effect; inconclusive means small, poorly fitted or top-dose-only effect; inactive means flat fitted curve, though single readings scatter.

Assay: qHTS for Activators of Parkin Expression: LOPAC Validation Assay (NLuc Reporter) (AID 720572;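 further: 0% = DMSO and 100% = positive control compound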)
Conditions: Parkin promoter NanoLuc reporter cells, luminescence, percent of positive control, DMSO as zero; series mostly up to 46.1 µM; activation: at the top concentration
Text: Parkin is an E3 ubiquitin ligase localized in the cytosol of cells expressed in many tissues, including brain, skeletal muscle, heart and liver tissues. One hour after stress induction by mitochondrial uncouplers (which mimic mitochondria damage by decreasing the mitochondrial inner membrane electrochemical gradient that is used to produce ATP), Parkin translocates from the cytosol to mitochondria in many cultured cell types, including neurons and HeLa cells. Administration of other mitochondrial poisons, such as Paraquat and azide in cells lacking mitochondrial DNA (mtDNA), induces Parkin translocation to mitochondria. […] It was proposed that Parkin (together with Pink1) mediates a mitochondrial quality control pathway to maintain organelle population fidelity by removing damaged mitochondria. Understanding the normal physiologic role of Parkin (and Pink1) may uncover novel treatment strategies for sporadic Parkinson's disease patients with mutation in these genes.
A cell based qHTS in 1536 well format was developed assess modulation of Parkin expression using a neuronal cell line that stably expresses a stably expresses a luminescent coincidence reporter (FLuc and NLuc reporters) behind the Parkin promoter. The LOPAC library is used to validate the assay for quantitative high-throughput screening. The data herein reports the signal from the NLuc reporter. An increase in this signal = activation of Parkin expression. For this assay , a positive control normalized signal increase corresponding to a high quality qHTS curve class in both luminescent channels is the desired outcome for this assay.
NIH Chemical Genomics Center [NCGC]
NIH Molecular Libraries Probe Centers Network [MLPCN]
Assay Submitter (PI): Richard Youle, National Institute of Neurological Disorders and Strokes (NINDS), NIH
[1] Narendra, D., et al., Parkin is recruited selectively to impaired mitochondria and promotes their autophagy. J Cell Biol, 2008. 183(5): p.
[2] Suen, D.F., et al., Parkin overexpression selects against a deleterious mtDNA mutation in heteroplasmic cybrid cells. Proc Natl Acad Sci U S A, 2010. […] 11835-40.
[3] Cheng K, Inglese J. A coincedence reporter-gene system for high-throughput screening. Nat Methods. 2012: 9(10);937
Five microliters (1,500 cells/well) of the Parkin coincidence reporter cells were seeded to 1536 well assay plates (Greiner Catalog # 789173-F) and incubated at 37 C, 5% CO2 for 24 hours. Compounds (23 nL) were pinned using the Kalypsys robotic system equipped with 1536 pin head adaptor in 7-point dose response. The assay plates were incubated for additional 24 hr at 37 C, 5% CO2 followed by a volume reduction in each well to 2 uL using an automated plate washer/aspirator. Following the volume reduction,2 uL of FLuc detection reagent and plates were incubated for 10 minutes at room temperature. The FLuc luminescence signal was obtained using the PerkinElmer ViewLux plate imager and then 2 uL of NanoLuc detection reagent was added to the plates. After another 10 minute incubation, NanoLuc signal was obtained using the PerkinElmer ViewLux plate imager as before. Data from each channel was normalized to DMSO (neutral control) and the positive control compounds (100%).

| Compound | activation [%] | outcome |
| --- | --- | --- |
| CCC1(c2ccc(N)cc2)CCC(=O)NC1=O (stereo not given) | -3.49 |  |
| C=C(C)[C@H]1CN[C@H](C(=O)O)[C@H]1CC(=O)O | 0.513 |  |
| CC(C)N(CCC(C(N)=O)(c1ccccc1)c1ccccn1)C(C)C (stereo not given) |  | inactive |
| CN1C(=O)CCS(=O)(=O)C1c1ccc(Cl)cc1 (stereo not given) | -2.74 |  |
| CC(NC(C)(C)C)C(=O)c1cccc(Cl)c1 (stereo not given) | 3 |  |
| CC(C)c1cccc(C(C)C)c1O | -2.84 |  |
| Cc1ncsc1CCCl | -1.76 |  |
| O=C(CCCN1CCC2(CC1)C(=O)NCN2c1ccccc1)c1ccc(F)cc1 | -1.75 |  |
| O=P1(N(CCCl)CCCl)NCCCO1 (stereo not given) | -5.9 |  |
| O=c1[nH]oc2c1CCNC2 | 1.22 |  |
| CC(C)(C)NCC(O)c1ccccc1Cl (stereo not given) | 0.846 |  |
| COc1ccc2c(c1OC)C(=O)O[C@H]2[C@@H]1c2cc3c(cc2CCN1C)OCO3 | 2.59 |  |
| NCCc1ccc(O)cc1 | -1.72 |  |
| O=C(O)CCCc1ccc(N(CCCl)CCCl)cc1 | -7.53 |  |
| CCCCC/C=C\C/C=C\C/C=C\C/C=C\CCCC(=O)NCC(=O)O | -0.353 |  |
